According to PubChem BioAssay (NCI):
About 83,000 compounds went through this panel and 20% of them were active in at least one assay; those are over-represented in the sample as a whole.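 Cells were grown in 96-well plates and exposed to the test compound at a single concentration for 48 hours; results are reported as percent growth, with values below 10 considered active.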 Active and inactive are the calls of the source.

Columns and labels:
Assay in all cases: NCI-60 one-dose screen, 48 h (100 = growth as untreated, 0 = no growth, -100 = all killed)
Conditions in all cases: 10 µM unless noted
SR leukemia = system: SR leukemia
RPMI-8226 leukemia = system: RPMI-8226 leukemia
OVCAR-8 ovarian = system: OVCAR-8 ovarian
OVCAR-5 ovarian = system: OVCAR-5 ovarian
OVCAR-4 ovarian = system: OVCAR-4 ovarian
SK-OV-3 ovarian = system: SK-OV-3 ovarian
IGROV1 ovarian = system: IGROV1 ovarian
OVCAR-3 ovarian = system: OVCAR-3 ovarian
NCI/ADR-RES ovarian = system: NCI/ADR-RES ovarian
HS 578T breast = system: HS 578T breast

Measured: growth

COc1ccccc1CNCCCN1C(=O)c2ccc3c4c(ccc(c24)C1=O)C(=O)N(CCCNCCCCNCCCCN)C3=O
active: SR leukemia 2.93% | OVCAR-8 ovarian -18.2% | OVCAR-4 ovarian -33.8% | IGROV1 ovarian -57.8% | OVCAR-3 ovarian 1.36%
inactive: RPMI-8226 leukemia 17.3% | OVCAR-5 ovarian 24.5% | SK-OV-3 ovarian 28% | NCI/ADR-RES ovarian 62.2%

CN(C)c1ccc(C2CC(c3ccccc3)=NN2/C=C2\SC(=O)NC2=O)cc1 (stereo not drawn)
inactive: SR leukemia 50.8% | RPMI-8226 leukemia 87.7% | OVCAR-8 ovarian 100% | OVCAR-5 ovarian 94.2% | OVCAR-4 ovarian 82.6% | SK-OV-3 ovarian 115% | IGROV1 ovarian 94% | OVCAR-3 ovarian 101% | HS 578T breast 98.1% | NCI/ADR-RES ovarian 95.2%

CCCCCCCCCN1C(=O)/C(=c2\sc3n(c2=O)C2C(NN=3)N(CC)C(=O)N2CC)c2ccccc21 (stereo not drawn)
active: SR leukemia 5.57%
inactive: RPMI-8226 leukemia 80.4% | OVCAR-8 ovarian 36.7% | OVCAR-5 ovarian 80.8% | OVCAR-4 ovarian 13.2% | SK-OV-3 ovarian 93.7% | IGROV1 ovarian 54.1% | OVCAR-3 ovarian 21.1% | HS 578T breast 26.7% | NCI/ADR-RES ovarian 46.9%

COc1ccc(C(=O)/C=C/c2ccc(/C=C/c3cc(OC)c(OC)c(OC)c3)cc2)cc1
inactive: OVCAR-8 ovarian 28.4% | OVCAR-5 ovarian 117% | OVCAR-4 ovarian 65.7% | SK-OV-3 ovarian 102% | OVCAR-3 ovarian 41.4% | NCI/ADR-RES ovarian 50%
active: SR leukemia 9.61% | RPMI-8226 leukemia -0.626% | IGROV1 ovarian 6.66%

C/C1=C\CCC2(C)OC2CC2CCC(C)(O)C(CC1)C2(C)C (stereo not drawn)
inactive: SR leukemia 92.4% | RPMI-8226 leukemia 111% | OVCAR-8 ovarian 89.8% | OVCAR-5 ovarian 112% | OVCAR-4 ovarian 99.7% | SK-OV-3 ovarian 112% | IGROV1 ovarian 93.9% | OVCAR-3 ovarian 118% | HS 578T breast 83.8% | NCI/ADR-RES ovarian 104%

Cn1c(C(N)=O)cc2c1-c1nc(NC3CCCCC3)ncc1CCC2
inactive: SR leukemia 92.5% | RPMI-8226 leukemia 93.5% | OVCAR-8 ovarian 88.1% | OVCAR-5 ovarian 64.6% | OVCAR-4 ovarian 93.4% | SK-OV-3 ovarian 91.3% | IGROV1 ovarian 113% | OVCAR-3 ovarian 97.1% | HS 578T breast 58.5% | NCI/ADR-RES ovarian 91.5%

CCN(CC)CCSc1c2ccc(Cl)cc2nc2ccc(OC)cc12
inactive: SR leukemia 12.1% | RPMI-8226 leukemia 72.7% | OVCAR-8 ovarian 88.5% | OVCAR-5 ovarian 103% | OVCAR-4 ovarian 81% | SK-OV-3 ovarian 86.5% | IGROV1 ovarian 98.1% | OVCAR-3 ovarian 24.5% | HS 578T breast 108% | NCI/ADR-RES ovarian 105%

ClC1=C(Cl)C(Cl)=C(Cl)C1=Cc1ccc(Cl)cc1Cl
inactive: SK-OV-3 ovarian 38.5% | HS 578T breast 11.6%
active: SR leukemia 2.92% | RPMI-8226 leukemia -10.7% | OVCAR-8 ovarian 2.92% | OVCAR-5 ovarian 8.75% | OVCAR-4 ovarian 5.94% | IGROV1 ovarian 7.32% | OVCAR-3 ovarian -83.7% | NCI/ADR-RES ovarian -34.8%

CCN(CC)P(=O)(N(CC)CC)N(CCCSC/C=C(\C)CC/C=C(\C)CCC=C(C)C)CCCN1CCN(C)CC1
inactive: SR leukemia 22.9% | RPMI-8226 leukemia 94.6% | OVCAR-8 ovarian 97.1% | OVCAR-5 ovarian 103% | OVCAR-4 ovarian 92.5% | SK-OV-3 ovarian 103% | IGROV1 ovarian 110% | OVCAR-3 ovarian 104% | NCI/ADR-RES ovarian 106%

COc1cc2nc(N3CCC[C@@H](NC4=CC(=O)c5ccccc5C4=O)C3)nc(N)c2cc1OC
active: SR leukemia -11.3% | RPMI-8226 leukemia -44.1% | OVCAR-8 ovarian -41.2% | IGROV1 ovarian -82.3% | OVCAR-3 ovarian -69.5%
inactive: OVCAR-5 ovarian 110% | OVCAR-4 ovarian 81.5% | SK-OV-3 ovarian 112% | NCI/ADR-RES ovarian 99%

COc1ccc(/C=C2\Oc3cc(OCCN4CCCC4)ccc3C2=O)c(OC)c1
inactive: SR leukemia 19.6% | RPMI-8226 leukemia 33.9% | OVCAR-8 ovarian 96.2% | OVCAR-5 ovarian 90.3% | OVCAR-4 ovarian 97.6% | SK-OV-3 ovarian 110% | IGROV1 ovarian 99.3% | OVCAR-3 ovarian 93.8% | HS 578T breast 98.5% | NCI/ADR-RES ovarian 91.9%

Nc1c(C(=O)Nc2ccccc2)sc2nc3c(cc12)CN(Cc1ccccc1)CC3
active: OVCAR-4 ovarian -14.7%
inactive: SR leukemia 55.6% | RPMI-8226 leukemia 79.6% | OVCAR-8 ovarian 74.8% | OVCAR-5 ovarian 78.5% | SK-OV-3 ovarian 39.2% | IGROV1 ovarian 77.9% | OVCAR-3 ovarian 56.6% | HS 578T breast 11.1% | NCI/ADR-RES ovarian 71%

Clc1nc(Cl)c2ncn(C/C=C/Cn3cnc4c(Cl)nc(Cl)nc43)c2n1
active: SR leukemia -14.2% | RPMI-8226 leukemia -17.3% | OVCAR-8 ovarian 7.73%
inactive: OVCAR-5 ovarian 112% | OVCAR-4 ovarian 94.6% | SK-OV-3 ovarian 103% | IGROV1 ovarian 17.7% | OVCAR-3 ovarian 60.5% | HS 578T breast 46.3% | NCI/ADR-RES ovarian 99%

COc1ccc(S(=O)(=O)N2CCN(c3cc4c(cc3F)c(=O)c(C(=O)O)cn4C3CC3)CC2)c(OC)c1
inactive: SR leukemia 81.6% | RPMI-8226 leukemia 86.7% | OVCAR-8 ovarian 92.4% | OVCAR-5 ovarian 110% | OVCAR-4 ovarian 101% | SK-OV-3 ovarian 98.6% | IGROV1 ovarian 101% | OVCAR-3 ovarian 95.8% | NCI/ADR-RES ovarian 102%

CNC(=O)Cc1nc(-c2cccc(NS(=O)(=O)c3c(F)cccc3F)c2F)c(-c2ccnc(Nc3ccccc3)n2)s1
inactive: SR leukemia 76.4% | RPMI-8226 leukemia 101% | OVCAR-8 ovarian 57.8% | OVCAR-5 ovarian 32.9% | OVCAR-4 ovarian 124% | SK-OV-3 ovarian 29.9% | IGROV1 ovarian 17.5% | OVCAR-3 ovarian 77.2% | HS 578T breast 64.5% | NCI/ADR-RES ovarian 104%

O=S(=O)(NCCNc1cc(-c2cn(-c3ccccc3)nc2-c2ccccc2)ccn1)c1cccc2ccccc12
inactive: SR leukemia 56% | RPMI-8226 leukemia 38.7% | OVCAR-8 ovarian 56% | OVCAR-5 ovarian 74.4% | OVCAR-4 ovarian 49.1% | SK-OV-3 ovarian 66.3% | IGROV1 ovarian 63.1% | OVCAR-3 ovarian 59.5% | NCI/ADR-RES ovarian 43.8%

COc1cccc(C2CC(=O)Nc3c2c(C)nn3-c2nc3ccccc3[nH]2)c1OC (stereo not drawn)
inactive: SR leukemia 33.2% | RPMI-8226 leukemia 70.4% | OVCAR-8 ovarian 55% | OVCAR-5 ovarian 114% | OVCAR-4 ovarian 74.4% | SK-OV-3 ovarian 79.9% | OVCAR-3 ovarian 74% | NCI/ADR-RES ovarian 73.2%
active: IGROV1 ovarian 3.88%

COc1cc(C2C=C(C)N=C3SC(C)=NN32)cc(OC)c1OC (stereo not drawn)
inactive: SR leukemia 96.3% | RPMI-8226 leukemia 108% | OVCAR-8 ovarian 104% | OVCAR-5 ovarian 95.9% | OVCAR-4 ovarian 104% | SK-OV-3 ovarian 92.5% | IGROV1 ovarian 101% | OVCAR-3 ovarian 106% | NCI/ADR-RES ovarian 101%

Clc1nc2ccccc2nc1CI
inactive: RPMI-8226 leukemia 77.6% | OVCAR-8 ovarian 90.4% | OVCAR-5 ovarian 109% | OVCAR-4 ovarian 94.3% | SK-OV-3 ovarian 104% | IGROV1 ovarian 72.7% | OVCAR-3 ovarian 123% | HS 578T breast 115% | NCI/ADR-RES ovarian 98.9%
active: SR leukemia 8.99%

NS(=O)(=O)c1ccc(CN2C(=O)c3cccc4cccc(c34)C2=O)cc1
inactive: SR leukemia 104% | RPMI-8226 leukemia 87.2% | OVCAR-8 ovarian 91.9% | OVCAR-5 ovarian 89.6% | OVCAR-4 ovarian 119% | SK-OV-3 ovarian 101% | IGROV1 ovarian 105% | OVCAR-3 ovarian 98.5% | NCI/ADR-RES ovarian 98%

CC(C)(C)c1cc(-c2nc3ccc(N4CCN(CCO)CC4)cc3[nH]2)cc(C(C)(C)C)c1O
active: SR leukemia -16% | RPMI-8226 leukemia 1.15%
inactive: OVCAR-8 ovarian 83.8% | OVCAR-5 ovarian 90.6% | OVCAR-4 ovarian 76.7% | SK-OV-3 ovarian 84% | IGROV1 ovarian 82.7% | OVCAR-3 ovarian 72.7% | NCI/ADR-RES ovarian 93.2%

Cc1cc(Nc2nc(-c3ccncc3)nc3ccccc23)n[nH]1
inactive: SR leukemia 18.3% | RPMI-8226 leukemia 91.6% | OVCAR-8 ovarian 101% | OVCAR-5 ovarian 87.1% | OVCAR-4 ovarian 52.4% | SK-OV-3 ovarian 22.8% | IGROV1 ovarian 16.3% | OVCAR-3 ovarian 67.2% | NCI/ADR-RES ovarian 86.4%

COc1ccc(-c2nnc(COc3ccc(NS(=O)(=O)c4ccc(OC)cc4)cc3F)o2)cc1
inactive: SR leukemia 50.6% | RPMI-8226 leukemia 43.4% | OVCAR-8 ovarian 82.5% | OVCAR-5 ovarian 94.2% | OVCAR-4 ovarian 57.3% | SK-OV-3 ovarian 83.9% | IGROV1 ovarian 84.5% | OVCAR-3 ovarian 76.7% | HS 578T breast 88.2% | NCI/ADR-RES ovarian 55.3%

O=P([O-])(O)OP(=O)([O-])O.[NH-][C@H]1CCCC[C@@H]1[NH-].[OH-].[OH-].[Pt+4]
inactive: SR leukemia 91.3% | RPMI-8226 leukemia 97.8% | OVCAR-8 ovarian 101% | OVCAR-5 ovarian 95.2% | OVCAR-4 ovarian 109% | SK-OV-3 ovarian 106% | IGROV1 ovarian 108% | OVCAR-3 ovarian 111% | HS 578T breast 109% | NCI/ADR-RES ovarian 103%

CCOP(=O)(CCN1CCN(CCCCCOc2cc3c(cc2OC)C(=O)N2CCC[C@H]2C=N3)CC1)OCC
inactive: SR leukemia 28.7% | OVCAR-8 ovarian 83.4% | OVCAR-5 ovarian 106% | OVCAR-4 ovarian 87.8% | SK-OV-3 ovarian 118% | OVCAR-3 ovarian 119% | NCI/ADR-RES ovarian 88.5%
active: RPMI-8226 leukemia -10.5% | IGROV1 ovarian -26%

Cc1sc2nc(CSc3nnc(-c4ccco4)o3)[nH]c(=O)c2c1C
inactive: SR leukemia 56.6% | RPMI-8226 leukemia 67.3% | OVCAR-8 ovarian 104% | OVCAR-5 ovarian 114% | OVCAR-4 ovarian 105% | SK-OV-3 ovarian 132% | IGROV1 ovarian 109% | OVCAR-3 ovarian 108% | HS 578T breast 115% | NCI/ADR-RES ovarian 112%

O=C(NCCc1c[nH]c2ccccc12)C1Cc2ccccc2CN1C(=O)c1ccco1 (stereo not drawn)
active: IGROV1 ovarian 3.58%
inactive: SR leukemia 65.5% | RPMI-8226 leukemia 87.3% | OVCAR-8 ovarian 100% | OVCAR-5 ovarian 125% | OVCAR-4 ovarian 96.9% | SK-OV-3 ovarian 125% | OVCAR-3 ovarian 104% | HS 578T breast 118% | NCI/ADR-RES ovarian 128%

CC(C)N(Cc1ccc(CN(C(=O)CCl)C(C)C)cc1)C(=O)CCl
active: SR leukemia 8.59% | RPMI-8226 leukemia 1.57% | OVCAR-8 ovarian -12.9% | OVCAR-5 ovarian 4.12% | IGROV1 ovarian -49.3% | OVCAR-3 ovarian -76.1% | NCI/ADR-RES ovarian 4.6%
inactive: OVCAR-4 ovarian 26.4% | SK-OV-3 ovarian 49.7% | HS 578T breast 59.3%
